From PubChem BioAssay
hNpr1 antagonist = blocks ANP-stimulated signaling of human Npr1 receptor | AID 1347048 | HEK293 hNpr1 GloSensor cGMP, ANP-stimulated luminescence | 1.6% of 76,000 active | Potency, µM (doses to about 46.3 µM), without a hit: at the highest dose activity change, negative = inhibition, hits mostly inhibitors; also: % is scaled to controls: 0 for no effect and ±100 for the full control effect; nearly all actives have a fitted effect of over 60% in size
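Compound pre-incubated 30 min at room temperature on GloSensor-loaded HEK293 cells stably carrying hNpr1 and the pGS-40F cGMP biosensor. Stimulation uses hNppA at 0.1 nM final; luminescence is taken at baseline and 20 min post-agonist.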
GPT2 inhibitor = GPT2 alanine aminotransferase inhibition. Q8TD30. Recombinant GPT2, coupled pyruvate oxidase/HRP Amplex Red fluorescence. Potency, µM (series often up to 57.7 µM), for inactives: at the highest dose activity change, negative = inhibition, most hits filed as inhibitors. 0.25% of 100,000 active; active = well fitted inhibition curve with a large enough effect; inconclusive = small, poorly fitted or top-dose-only effect; also: % is scaled to controls: 0 for no effect and ±100 for the full control effect; nearly all actives have a fitted effect of over 60% in size
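GPT2 10ng/uL, a-KG 250uM, L-Ala 2mM, HEPES pH7.5 + 0.0001% Tween; 30 min RT. Then Amplex mix (PO/HRP/ThPP), 30 min RT dark, fluorescence. AOA 50uM used as positive control.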
NPR1 antag cnf = hNpr1 antagonism, confirmation assay; HEK293 hNpr1 cGMP GloSensor luminescence, ANP-stimulated; Potency, µM (highest dose often 57.6 µM), for the others: at the top dose activity change, negative = inhibition, most hits filed as inhibitors; shares compounds with hNpr1 antagonist; AID 1347044; 76% of 1,400 active; also: nearly all actives have a fitted effect of over 70% in size
NPR2 antag = hNpr2 antagonism, selectivity versus Npr1; 67% of 1,400 active; Potency, µM (titrated, usually from 57.6 µM), inactives show at the highest dose activity change, negative = inhibition, actives largely listed as inhibitors; HEK293 hNpr2 GloSensor cGMP luminescence, CNP-stimulated; AID 1347046; shares compounds with hNpr1 antagonist; also: nearly all actives have a fitted effect of over 70% in size
FLuc inh counter = counter-screen for Npr1 antagonists: firefly luciferase inhibitors | Potency, µM (top dose mostly 57.6 µM), for inactives: top-dose activity change, negative = inhibition, hits mostly inhibitors | purified FLuc enzyme, luminescence, Km substrate | shares compounds with hNpr1 antagonist | 0.7% of 1,400 active; active = well fitted inhibition curve with a large enough effect; inconclusive = small, poorly fitted or top-dose-only effect; also: 0% is about no effect
GloSensor ctrl = counter-screen for Npr1 antagonists: GloSensor control cell line; Potency, µM (series often up to 57.6 µM), for the others: top-dose activity change, negative = inhibition, actives largely listed as inhibitors; shares compounds with hNpr1 antagonist; 69% of 1,400 active; HEK293 GloSensor cGMP, SNP-stimulated, luminescence; also: % is scaled to controls: 0 for no effect and ±100 for the full control effect; nearly all actives have a fitted effect of over 70% in size
An asterisk follows results filed as active; [ ] = remark or other dose. Many of the other results were omitted from the sample, so hits are more common in it than they were. Unless noted, calls follow the shape of the full dose curve. Potency is read from the fitted curve at half-maximal effect.

`O=C(CC(c1ccccc1)c1ccccc1F)N1CCN(c2ccncc2)CC1` (stereo not drawn) gave hNpr1 antagonist -4% and GPT2 inhibitor -4%.
`COc1ccc(-c2nn(-c3ccccc3C)cc2CN(C)Cc2nonc2C)cc1F` gave hNpr1 antagonist 1% and GPT2 inhibitor inconclusive.
For O=C(c1ccc(Cl)cc1)N1CCCC(C(=O)N2CCC(c3nc4ncccc4[nH]3)CC2)C1 (stereo not drawn) the results were GPT2 inhibitor inactive.
`Cc1ccc(C2Cn3nnc(C(=O)NC4CCCCCC4)c3CO2)cc1` (stereo not drawn) gave hNpr1 antagonist -25% and GPT2 inhibitor inactive.
Cc1nn2c(c1-c1cccnc1N1CCOCC1)N(CCC(C)C)CCC2 was read as hNpr1 antagonist -25%[70.6 µM] and GPT2 inhibitor -20%[88.5 µM].
For Cc1nc(CC(=O)N2CCn3nc(CCC(=O)N4CCC(O)CC4)cc3C2)n[nH]1 the results were hNpr1 antagonist 1% and GPT2 inhibitor 1%.
`CCN(CC)CCNc1nc(C)nc2c1c(C)nn2C` gave hNpr1 antagonist 4% and GPT2 inhibitor inactive.
For N#Cc1ccc(C(=O)N2CCN(c3cc(-c4ccc(Cl)cc4)[nH]n3)CC2)cc1 the results were hNpr1 antagonist 6.3µM*, GPT2 inhibitor inactive, NPR1 antag cnf 9.7µM*, NPR2 antag 11µM*, FLuc inh counter 4% and GloSensor ctrl 6.9µM*.
`Cc1cc(C(=O)N2CCC3(CCCN(C(C)C)C3=O)C2)c(-c2ccccc2)o1` (stereo not drawn) gave hNpr1 antagonist -17% and GPT2 inhibitor 2%.
CC(C)c1ccc(CN2CCC3(CC2)OCCN(c2ccc(F)cc2)C3=O)cc1 was read as hNpr1 antagonist 22µM*, GPT2 inhibitor 2%[88.5 µM], NPR1 antag cnf 35µM*, NPR2 antag 31µM*, FLuc inh counter -2%[86.2 µM] and GloSensor ctrl 35µM*.
For CCn1ncc(N2CCC(NC(=O)Cc3ccc(F)cc3)CC2)cc1=O the results were hNpr1 antagonist -11% and GPT2 inhibitor inactive.
CC(C)c1ccc(CC(=O)N2CCCc3ncc(C(=O)Nc4ccccc4)cc32)cc1 was read as hNpr1 antagonist 3.5µM*, GPT2 inhibitor 0%[88.5 µM], NPR1 antag cnf 5.6µM*, NPR2 antag 6.3µM*, FLuc inh counter 3%[86.2 µM] and GloSensor ctrl 5µM*.
For CC(=O)N1CCC(C2CCN(S(=O)(=O)c3ccc(Cl)cc3C)C2)CC1 (stereo not drawn) the results were hNpr1 antagonist -26% and GPT2 inhibitor inactive.
Screening O=C1N(C2CCOCC2)C[C@H]2CN(Cc3ccc(C(F)(F)F)cc3)CCN12 returned hNpr1 antagonist inconclusive and GPT2 inhibitor inactive.
`COc1ccc(NC(=O)O[C@@H]2CO[C@H]3[C@@H]2OC[C@@H]3NS(=O)(=O)c2ccc3ccccc3c2)cc1` gave hNpr1 antagonist -4% and GPT2 inhibitor inactive.
Cc1ccc2c(c1)C(N1CCN(C)CC1)=Nc1cccnc1N2 was read as GPT2 inhibitor inactive.
For CN1C(=O)c2cccn2CC1CNC(=O)c1nccn1C (stereo not drawn) the results were hNpr1 antagonist -5% and GPT2 inhibitor inconclusive.
For O=C(NCc1ccc(F)c(Cl)c1)c1cc2n(n1)CC(c1ccc(Cl)cc1)OC2 (stereo not drawn) the results were hNpr1 antagonist inconclusive, GPT2 inhibitor -16%, NPR1 antag cnf inconclusive, NPR2 antag -28%, FLuc inh counter 3% and GloSensor ctrl inconclusive.
For O=C(Cc1ccccc1)NCCC1CCN(C(=O)Nc2cccc(F)c2)CC1 the results were hNpr1 antagonist -4% and GPT2 inhibitor 0%.
CC(C)n1cnnc1CC1CCN(C(=O)c2nn(C)c3ccccc23)C1 (stereo not drawn) was read as hNpr1 antagonist -1% and GPT2 inhibitor inactive.
For COC(=O)Nc1cc(C2CC2)nn1-c1ccccc1 the results were GPT2 inhibitor inactive.
`COc1ccc(C(=O)N2CCN(c3cc(-c4ccc(F)cc4)[nH]n3)CC2)cc1OC` gave hNpr1 antagonist inconclusive and GPT2 inhibitor 3%.
For O=C1OCC2=C1C(c1ccc(Cl)cc1)NC(=O)N2CC(=O)N1CCC(Cc2ccccc2)CC1 (stereo not drawn) the results were hNpr1 antagonist 13µM*, GPT2 inhibitor inactive, NPR1 antag cnf 19µM*, NPR2 antag 24µM*, FLuc inh counter -1% and GloSensor ctrl 19µM*.
For O=C(c1ccncc1)N1CC2CCC(C1)N2Cc1ccc(-c2ccsc2)cc1 the results were hNpr1 antagonist 2.5µM*, GPT2 inhibitor 4%, NPR1 antag cnf 6.9µM*, NPR2 antag 6.9µM*, FLuc inh counter 3% and GloSensor ctrl 6.1µM*.
For C[S+](=O)([O-])CCn1ncc2cc(OCC3CCN(c4ncccn4)CC3)ccc21 the results were hNpr1 antagonist inconclusive and GPT2 inhibitor -7%[88.5 µM].
O=C1Nc2ccccc2CN(CC2CCCCC2)C12CCNC2 (stereo not drawn) was read as GPT2 inhibitor -1%, NPR1 antag cnf inconclusive, NPR2 antag 14µM*, FLuc inh counter 4% and GloSensor ctrl -7%.
`COC(=O)c1ccc2nc(C[C@@H]3C[C@@H](C(C)C)[C@H](CNCc4ccccc4O)C=C3C)[nH]c2c1` gave hNpr1 antagonist inconclusive and GPT2 inhibitor inactive.
COc1ncc(-c2cnc3[nH]cc(CC(=O)N4CCOCC4)c3c2)cn1 was read as hNpr1 antagonist 4%[70.6 µM] and GPT2 inhibitor -4%[88.5 µM].
Screening COc1ccc(Cn2c(C3CCN(C(=O)c4ccc(C)s4)CC3)n[nH]c2=O)cc1 returned hNpr1 antagonist -4% and GPT2 inhibitor inactive.
`CN(Cc1cccc2cnccc12)C(=O)c1cc(COc2ccc(F)cc2F)on1` gave hNpr1 antagonist 11µM*, GPT2 inhibitor inactive, NPR1 antag cnf 24µM*, NPR2 antag 22µM*, FLuc inh counter -1% and GloSensor ctrl 19µM*.
For O=C(Cc1c[nH]c2ncc(-c3ccccc3)cc12)NCc1cnccn1 the results were hNpr1 antagonist -3%[70.6 µM] and GPT2 inhibitor inactive.
